PubChem BioAssay AID1159580 (chemical genetic matrix, 2015)
“And” between values parts separate entries of the source, which are not always exact repeats. Equal entries are not always repeated. In all, about 5,500 compounds went through this assay and about 2,000 (36%) were called active. Another 18% or so got no clear call; they are omitted. Rule as the data show it: active = normalized growth mostly below about 0.91 (no sharp cut-off); inconclusive = no clear call, values can overlap the other calls; inactive = mostly above about 0.92. Some of the results follow.

Assay: chemical genetic growth profiling, strain panel (AID 1159580);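 also: tested at 20 µM; growth read once vehicle control cultures reached saturation at 30 °C; 1 = growth at the plate median or of vehicle wells; lower values mean less growth of the strain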
Conditions: growth OD

Measured: normalized growth

CC1COc2c(N3CCN(C)CC3)c(F)cc3c(=O)c(C(=O)O)cn1c23 (stereo not drawn)
inactive: S. cerevisiae deletion strains, locus YJR066W, strain TOR1, stronger effect = lower value 0.948 | S. cerevisiae deletion strains, locus YKL009W, strain mrt4, stronger effect = lower value 1.03 | S. cerevisiae deletion strains, locus YKL068W, stronger effect = lower value 1.02 | S. cerevisiae deletion strains, locus YKL085W, strain MDH1 (second series), stronger effect = lower value 1 | S. cerevisiae deletion strains, locus YKL085W, strain MDH1, stronger effect = lower value 1 | S. cerevisiae deletion strains, locus YKL160W, strain elf1, stronger effect = lower value 0.971 | S. cerevisiae deletion strains, locus YKL190W, strain CNB1, stronger effect = lower value 1.01 | S. cerevisiae deletion strains, locus YKR001C, strain vps1, stronger effect = lower value 1.03 | S. cerevisiae deletion strains, locus YKR026C, strain gcn3, stronger effect = lower value 0.988 | S. cerevisiae deletion strains, locus YKR091W, strain srl3, stronger effect = lower value 0.984 | S. cerevisiae deletion strains, locus YLL001W, strain dnm1, stronger effect = lower value 0.958 | S. cerevisiae deletion strains, locus YLL026W, stronger effect = lower value 0.998 | S. cerevisiae deletion strains, locus YLL041C, strain sdh2, stronger effect = lower value 0.987 | S. cerevisiae deletion strains, locus YLR027C, strain aat2, stronger effect = lower value 0.997 | S. cerevisiae deletion strains, locus YLR039C, strain RIC1, stronger effect = lower value 1.03 | S. cerevisiae deletion strains, locus YLR058C, strain SHM2, stronger effect = lower value 1.01 | S. cerevisiae deletion strains, locus YLR102C, strain apc9, stronger effect = lower value 1.02 | S. cerevisiae deletion strains, locus YLR113W, strain HOG1, stronger effect = lower value 0.942 | S. cerevisiae deletion strains, locus YLR221C, strain rsa3, stronger effect = lower value 0.979 | S. cerevisiae deletion strains, locus YLR258W, strain gsy2, stronger effect = lower value 0.994 | S. cerevisiae deletion strains, locus YLR262C, strain YPT6 (second series), stronger effect = lower value 0.966 | S. cerevisiae deletion strains, locus YLR262C, strain YPT6, stronger effect = lower value 1.07 | S. cerevisiae deletion strains, locus YLR268W, strain sec22, stronger effect = lower value 1.01 | S. cerevisiae deletion strains, locus YLR320W, strain mms22, stronger effect = lower value 0.961 | S. cerevisiae deletion strains, locus YLR330W, strain CHS5, stronger effect = lower value 1.01 | S. cerevisiae deletion strains, locus YLR342W, strain FKS1 (second series), stronger effect = lower value 1 | S. cerevisiae deletion strains, locus YLR342W, strain FKS1, stronger effect = lower value 0.976 | S. cerevisiae deletion strains, locus YLR357W, strain rsc2, stronger effect = lower value 0.967 | S. cerevisiae deletion strains, locus YLR370C, strain arc18, stronger effect = lower value 0.98 | S. cerevisiae deletion strains, locus YLR371W, strain rom2, stronger effect = lower value 1.02 | S. cerevisiae deletion strains, locus YLR384C, strain iki3, stronger effect = lower value 0.965 | S. cerevisiae deletion strains, locus YLR418C, strain cdc73, stronger effect = lower value 1.02 | S. cerevisiae deletion strains, locus YML016C, strain PPZ1, stronger effect = lower value 1 | S. cerevisiae deletion strains, locus YML032C, strain rad52, stronger effect = lower value 1.01 | S. cerevisiae deletion strains, locus YML120C, strain ndi1, stronger effect = lower value 0.984 | S. cerevisiae deletion strains, locus YML124C, strain tub3, stronger effect = lower value 1.01 | S. cerevisiae deletion strains, locus YMR058W, strain fet3, stronger effect = lower value 0.985 | S. cerevisiae deletion strains, locus YMR078C, strain ctf18, stronger effect = lower value 1.01 | S. cerevisiae deletion strains, locus YMR125W, strain sto1, stronger effect = lower value 0.981 | S. cerevisiae deletion strains, locus YMR129W, stronger effect = lower value 0.99 | S. cerevisiae deletion strains, locus YMR205C, strain PFK2, stronger effect = lower value 0.959 | S. cerevisiae deletion strains, locus YMR223W, strain ubp8, stronger effect = lower value 1.02 | S. cerevisiae deletion strains, locus YMR231W, strain pep5, stronger effect = lower value 0.981 | S. cerevisiae deletion strains, locus YMR307W, strain GAS1, stronger effect = lower value 1.09 | S. cerevisiae deletion strains, locus YNL067W, strain RPL9B, stronger effect = lower value 1 | S. cerevisiae deletion strains, locus YNL071W, strain lat1, stronger effect = lower value 0.987 | S. cerevisiae deletion strains, locus YNL128W, strain TEP1, stronger effect = lower value 1.03 | S. cerevisiae deletion strains, locus YNL153C, strain GIM3, stronger effect = lower value 1.05 | S. cerevisiae deletion strains, locus YNL183C, strain NPR1, stronger effect = lower value 0.928 | S. cerevisiae deletion strains, locus YNL197C, strain WHI3, stronger effect = lower value 1.01 | S. cerevisiae deletion strains, locus YNL209W, strain ssb2, stronger effect = lower value 0.988 | S. cerevisiae deletion strains, locus YNL224C, strain SQS1, stronger effect = lower value 1.01 | S. cerevisiae deletion strains, locus YNL233W, strain BNI4, stronger effect = lower value 1 | S. cerevisiae deletion strains, locus YNL248C, strain rpa49, stronger effect = lower value 0.982 | S. cerevisiae deletion strains, locus YNL250W, strain rad50, stronger effect = lower value 1.01 | S. cerevisiae deletion strains, locus YNL271C, strain bni1, stronger effect = lower value 1.02 | S. cerevisiae deletion strains, locus YNL298W, strain CLA4, stronger effect = lower value 1.02 | S. cerevisiae deletion strains, locus YNL307C, strain MCK1, stronger effect = lower value 1.02 | S. cerevisiae deletion strains, locus YNL322C, strain KRE1 (second series), stronger effect = lower value 0.978 | S. cerevisiae deletion strains, locus YNL322C, strain KRE1, stronger effect = lower value 0.995 | S. cerevisiae deletion strains, locus YNR049C, strain mso1, stronger effect = lower value 0.986 | S. cerevisiae deletion strains, locus YNR052C, strain pop2, stronger effect = lower value 1.03 | S. cerevisiae deletion strains, locus YOL006C, strain TOP1, stronger effect = lower value 1.02 | S. cerevisiae deletion strains, locus YOL012C, strain htz1 1.78 | S. cerevisiae deletion strains, locus YOL147C, strain pex11, stronger effect = lower value 1.01 | S. cerevisiae deletion strains, locus YOR001W, strain rrp6, stronger effect = lower value 1.01 | S. cerevisiae deletion strains, locus YOR061W, strain CKA2, stronger effect = lower value 1.01 | S. cerevisiae deletion strains, locus YOR069W, strain VPS5, stronger effect = lower value 1 | S. cerevisiae deletion strains, locus YOR070C, strain gyp1, stronger effect = lower value 0.994 | S. cerevisiae deletion strains, locus YOR080W, strain dia2, stronger effect = lower value 0.984 | S. cerevisiae deletion strains, locus YOR083W, strain WHI5 (second series), stronger effect = lower value 1.02 | S. cerevisiae deletion strains, locus YOR083W, strain WHI5, stronger effect = lower value 0.953 | S. cerevisiae deletion strains, locus YOR106W, strain vam3, stronger effect = lower value 0.971 | S. cerevisiae deletion strains, locus YOR136W, strain idh2, stronger effect = lower value 1.01 | S. cerevisiae deletion strains, locus YOR144C, strain elg1, stronger effect = lower value 1.01 | S. cerevisiae deletion strains, locus YOR184W, strain ser1, stronger effect = lower value 1.02 | S. cerevisiae deletion strains, locus YOR231W, strain MKK1, stronger effect = lower value 0.972 | S. cerevisiae deletion strains, locus YOR265W, strain rbl2, stronger effect = lower value 0.989 | S. cerevisiae deletion strains, locus YOR270C, strain vph1, stronger effect = lower value 0.965 | S. cerevisiae deletion strains, locus YOR290C, strain snf2, stronger effect = lower value 0.985 | S. cerevisiae deletion strains, locus YOR316C, strain cot1, stronger effect = lower value 1.01 | S. cerevisiae deletion strains, locus YPL051W, strain arl3, stronger effect = lower value 0.98 | S. cerevisiae deletion strains, locus YPL055C, strain LGE1, stronger effect = lower value 1.03 and 1.01 | S. cerevisiae deletion strains, locus YPL078C, strain atp4, stronger effect = lower value 0.966 | S. cerevisiae deletion strains, locus YPL106C, strain sse1, stronger effect = lower value 0.965 | S. cerevisiae deletion strains, locus YPL240C, strain hsp82, stronger effect = lower value 0.999 | S. cerevisiae deletion strains, locus YPL256C, strain CLN2, stronger effect = lower value 1 | S. cerevisiae deletion strains, locus YPR119W, strain clb2, stronger effect = lower value 1.01 | S. cerevisiae deletion strains, locus YPR141C, strain kar3, stronger effect = lower value 1.01 | S. cerevisiae deletion strains, locus YPR163C, strain tif3, stronger effect = lower value 1.01 | S. cerevisiae deletion strains, locus YPR167C, strain met16, stronger effect = lower value 1.01 | S. cerevisiae deletion strains, strain wtn01, stronger effect = lower value 1.01 | S. cerevisiae strains, strain wild type, stronger effect = lower value 1.01
